{
  "source": "paper PMC12136788",
  "binders": {"B1": {"name": "chr2:205797254:205797461:+|3pUTR|ENSG00000118257|msi1|total|mutant (ssRNA)", "RNA": "GGGAGUUCUACAGUCCGACGAUCUCACCCUCCCAUGAUGCGCAGUGUUCAGAAAGCUGGUAAGUCCCCGGGAUUUCCAGAAGCCGCCUGCAGAAGAAGGUAAGUUUGAAAGCCACUCCAGGGGUCCUGAUGCUGUCAUGCUCACAACAGAGGAUUGAGCAUCA"}, "B2": {"name": "chr1:233671823:233671924:+|3pUTR|ENSG00000135750|msi1|total|mutant (ssRNA)", "RNA": "GGGAGUUCUACAGUCCGACGAUCUGCUGCUGUGGUCCGAAGCAGAUUUUAUACUUUUAACUGGAAACUUUGGGGUUUGCAUUCCGAUCAUUCCGCUGAUGGCUAAACCGCAAAAUUUAUAUUCCGAAGCAAAAAAAAAAAGCACAACAGAGGAUUGAGCAUCA"}, "B3": {"name": "chr3:133826890:133826991:-|3pUTR|ENSG00000154917|unk|total|mutant (ssRNA)", "RNA": "GGGAGUUCUACAGUCCGACGAUCUUUGAACGUGUUUCAGAUGUCAUGUGUUCCGUUUUUAUAUGUGUGUACAUAAUUAUAUACCGAGACCGACUUGUGUAUACACCUUCCACAAACACAUCCUCACGGAGAUACAUGUGCUCACAACAGAGGAUUGAGCAUCA"}, "B4": {"name": "chr4:140153917:140154018:-|5pUTR|ENSG00000196782|msi1|FALSE|bound_elsewhere (ssRNA)", "RNA": "GGGAGUUCUACAGUCCGACGAUCUUUGCAGUCGCCUCGGACUGUCCAUGUGUUUACUUCCCCCAGCCCGAGGAUUCGAUAUCUAGGUUCCUGUGAAAUGCAACUGAGCAGCCAAAGUACUUUGAGAACACGGGGCGGCAUAAACAACAGAGGAUUGAGCAUCA"}, "B5": {"name": "ENSG00000070961:be:win_2801|CDS|ENSG00000070961|bound_else_gene|NA|bound_elsewhere_windowed (ssRNA)", "RNA": "GGGAGUUCUACAGUCCGACGAUCGUCAUGCAUUCUAUCAACUUGUAGUAGUCUUUACACUCUUAUUUGCUGGAGAAAAGUUUUUUGACAUUGAUAGUGGAAGAAAUGCUCCUUUGCAUGCUCCUCCUUCAGAACAUUAUACUACAACAGAGGAUUGAGCAUCA"}, "B6": {"name": "chr10:122937732:122937852:-|CDS|ENSG00000119965|unk|total|mutant (ssRNA)", "RNA": "GGGAGUUCUACAGUCCGACGAUCGUAAGUGACAACUCAAAUAUACCCAACUCCGAGUUGCUGCCUUUUCUCCAGAAUUUAUGCCGUCAAGUUAAUCAUCUCCAUGUGGGAAAUAAGACCGAGUGUCAGGAAAACAUCACCAAGCAACAGAGGAUUGAGCAUCA"}, "B7": {"name": "chr4:168927217:168927233:+|3pUTR|ENSG00000129116|msi1_unk|FALSE|overlapping (ssRNA)", "RNA": "GGGAGUUCUACAGUCCGACGAUCAACCACCCAAAUGACCAAGGCAUAUAUAGUAUUUGGAGGAAUCAGGGGUUUGGAAGGAGUAGGGAGGAGAAUGAAGGAAAAUGCAACCAGCAUGAUUAUAGUGUGUUCAUUUAGAUAAAACAACAGAGGAUUGAGCAUCA"}, "B8": {"name": "chr19:57593639:57593745:+|3pUTR|ENSG00000171649|unk|total|mutant (ssRNA)", "RNA": "GGGAGUUCUACAGUCCGACGAUCUGAACCUUCUUAUUUCUCUACAUUCUUGCCAUACUUGGUAUGGUCCGUCUUUUUAAUUUCCGUUGUUUUAACCGCUGUAUAACCGCAUCUGUCUGUGAUUUUAUUGCAUUUUUCUGGUAUCAACAGAGGAUUGAGCAUCA"}, "B9": {"name": "chr7:123541454:123541562:-|3pUTR|ENSG00000128609|unk|total|mutant (ssRNA)", "RNA": "GGGAGUUCUACAGUCCGACGAUCUCCACCGUGUCAUUUUAUUUCCGUCAUUAUUGAAUUAUACCAUUUACUCUGUUUUCUUACCGUCUUAAUUUUAUUAUAUUUUGUUGUUACUGUAUUAUAUUUGAAAACCUUCAAAUCCGACAACAGAGGAUUGAGCAUCA"}, "B10": {"name": "chr17:58090057:58090109:+|3pUTR|ENSG00000264364|msi1_unk|FALSE|overlapping (ssRNA)", "RNA": "GGGAGUUCUACAGUCCGACGAUCGGGUAGGAUUAGCUUGAAUCUUUUUUUUCUUUACAUUUUUCUCCUGUCUGCUCCCUGCUUAGCCCUCAGUUUCCUCAUUCCUCUGGAGUUCUCUUAGAGCAGCCCCUGUUGUUAGUUGGCCAACAGAGGAUUGAGCAUCA"}, "B11": {"name": "chr3:15254852:15254953:-|3pUTR|ENSG00000131370|msi1|total|mutant (ssRNA)", "RNA": "GGGAGUUCUACAGUCCGACGAUCAAACUGUUAAUUCUGUCACAGCCUGUAUAUUUCCGUCAUUUGUAAAUCUCUUCAUACAACCGUGACUUCUUUUUUGACUGAUACAGUAUCUUAAUUACAAGGUUAUUUUGUACUUGUCUUCAACAGAGGAUUGAGCAUCA"}, "B12": {"name": "chr10:30313878:30313980:-|CDS|ENSG00000107951|unk|total|mutant (ssRNA)", "RNA": "GGGAGUUCUACAGUCCGACGAUCUGUUUUUAUAUUUAAGCCCUUCAUGUACUUACUCAUUUUUUCUUCUGUGUAAUAAUCUACCGGGAAGGGAGCAAAACAAACCUGAUUCUUCUCCUCUGUACAUUCAGAAUCCAUUUGAAACAACAGAGGAUUGAGCAUCA"}, "B13": {"name": "chr1:228494639:228494729:+|3pUTR|ENSG00000168159|msi1_unk|total|mutant (ssRNA)", "RNA": "GGGAGUUCUACAGUCCGACGAUCGCCAUCGUGUCUCAUCUUGCUGUUAUCUCCCGCUCUUUCCCUCCUCCCAUUUCCUUCCGCCGUUGAAUUUUGCAAAGCUUGCCGCAGCCGCUCAGUUGCCUGCAGCAUCCUUGUGUGCCGCAACAGAGGAUUGAGCAUCA"}, "B14": {"name": "chr19:57593639:57593745:+|3pUTR|ENSG00000171649|unk|FALSE|unique (ssRNA)", "RNA": "B8 RNA with C68U, C69A, C83U, C84A, C95U, C96A, C106U, C107A"}, "B15": {"name": "chr1:20742972:20743075:-|3pUTR|ENSG00000127483|unk|FALSE|unique (ssRNA)", "RNA": "GGGAGUUCUACAGUCCGACGAUCUAACCCUUUCUUAUUUGUAUUUGUUUUAGUAUUGUGAAGUUGUGUUAAAUAGUACUAGCUAGAAAUACAAAUUUCUGGUUAUCAUUUCUCUUCCCUGUGGCACUUGACAUUUUAAUUGUCCAACAGAGGAUUGAGCAUCA"}, "B16": {"name": "chr1:228494639:228494729:+|3pUTR|ENSG00000168159|msi1_unk|FALSE|overlapping (ssRNA)", "RNA": "GGGAGUUCUACAGUCCGACGAUCGCCAUCGUGUCUCAUCUUGCUGUUAUCUCUAGCUCUUUCCCUCCUCCCAUUUCCUUUAGUAGUUGAAUUUUGCAAAGCUUGUAGCAGUAGCUCAGUUGCCUGCAGCAUCCUUGUGUGUAGCAACAGAGGAUUGAGCAUCA"}},
  "note": "Substitutions are numbered along the chain they refer to. In all, about 5,800 sequences were measured (“enrichment r”: median about 0.54, highest 2% from about 16 on). The list comes from a sample in which the highest values are over-represented; it also holds similar and randomly drawn sequences.",
  "data": [
    {"biological_target": "MSI1 full-length (mouse, UniProt Q61474 1-362)", "sequence (Q61474 whole entry)": "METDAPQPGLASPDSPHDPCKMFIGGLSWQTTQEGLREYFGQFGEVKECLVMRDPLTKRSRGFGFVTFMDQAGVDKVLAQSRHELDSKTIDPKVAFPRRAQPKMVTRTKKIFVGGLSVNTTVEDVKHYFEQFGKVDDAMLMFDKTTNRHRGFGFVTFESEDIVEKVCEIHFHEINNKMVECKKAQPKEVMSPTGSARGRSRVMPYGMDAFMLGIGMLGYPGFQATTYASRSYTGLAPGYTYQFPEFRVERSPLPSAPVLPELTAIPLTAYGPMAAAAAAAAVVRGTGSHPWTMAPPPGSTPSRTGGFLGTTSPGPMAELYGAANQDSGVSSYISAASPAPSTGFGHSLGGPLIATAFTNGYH", "test": "nsRBNS (natural sequence RNA bind-n-seq); RBNS binding buffer (assumed for nsRBNS): 25 mM Tris pH 7.5, 150 mM KCl, 3 mM MgCl2, 0.01% Triton X-100, 500 ug/ml BSA, 20 U/ml SUPERase-In, 4 C; UNK is unkempt and MSI1 is Musashi-1; names of the RNAs are library labels; protein concentration not given here; high values mean tight binding", "units": {"binding signal": "enrichment R"}, "values": [
      {"binder": "B1", "binding signal": 0.483},
      {"binder": "B2", "binding signal": 0.297},
      {"binder": "B3", "binding signal": 0.348},
      {"binder": "B4", "binding signal": 0.362},
      {"binder": "B5", "binding signal": 0.822},
      {"binder": "B6", "binding signal": 0.448},
      {"binder": "B7", "binding signal": 4.58},
      {"binder": "B8", "binding signal": 1.4},
      {"binder": "B9", "binding signal": 37},
      {"binder": "B10", "binding signal": 4.46},
      {"binder": "B11", "binding signal": 0.393},
      {"binder": "B12", "binding signal": 0.482},
      {"binder": "B13", "binding signal": 0.702},
      {"binder": "B14", "binding signal": 19.1},
      {"binder": "B15", "binding signal": 3.75},
      {"binder": "B16", "binding signal": 21.5}
    ]}
  ]
}
